VHR inh abs – DUSP3 (human) phosphatase inhibition | P51452 | recombinant VHR phosphatase, pNPP absorbance | inhibition, % at 13.3 µM | actives 0.52% (n = 290,000) | AID 1654; in the data active = inhibition above about 50%
Target sequence (P51452 whole entry, looked up): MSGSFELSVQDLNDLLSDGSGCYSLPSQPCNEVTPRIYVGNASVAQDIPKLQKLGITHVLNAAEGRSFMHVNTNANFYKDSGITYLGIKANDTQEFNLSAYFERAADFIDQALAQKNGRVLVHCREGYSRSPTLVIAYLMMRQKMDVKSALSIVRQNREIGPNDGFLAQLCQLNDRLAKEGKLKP
BioA inh – inhibitors of Mycobacterium tuberculosis BioA enzyme; purified M. tuberculosis BioA enzyme, plate reader; inhibition, % at 9.99 µM; actives 0.096% (n = 360,000); AID 602481; in the data active = inhibition above about 40%; inconclusive = no clear call, values can overlap the other calls
Yp Topo-I inh – blocks Yersinia pestis topoisomerase I activity; Y. pestis Topo-I cleavage product accumulation, plate reader; activity, % at 10 µM; actives 0.064% (n = 360,000); in the data active = activity above about 50%, passing the limit was not always enough; inconclusive = no clear call, values can overlap the other calls
TcdB inh – blocks C. difficile toxin B glycohydrolase activity | TcdB glycohydrolase enzymatic assay, plate reader | inhibition, % at 9.99 µM | actives 0.24% (n = 350,000) | AID 652162; in the data active = inhibition above about 10%
MazEF act – increases E. coli MazEF RNase cleavage of RNA; FAM/BHQ RNA-DNA oligo cleavage fluorescence, 5 h; actives 0.32% (n = 350,000); activation, % at 20 µM; AID 504720; in the data active = activation above about 50%
Target sequence (P0AE70 whole entry, looked up): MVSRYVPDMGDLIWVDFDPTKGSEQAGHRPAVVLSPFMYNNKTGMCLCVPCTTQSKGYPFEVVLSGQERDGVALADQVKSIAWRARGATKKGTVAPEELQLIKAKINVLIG
FadD28 binding – blocks FadD28 binding to the bisubstrate probe | fluorescence polarization | inhibition, % at 12.5 µM | actives 0.22% (n = 360,000); in the data active = inhibition above about 8.5%, passing the limit was not always enough; inconclusive = no clear call, values can overlap the other calls
The depositor's hits bear a star; ? = inconclusive; · = no result given; + = active, no number. In the library only some 1% were active in any assay of this set; here they are far more common.

SMILES | VHR inh abs | BioA inh | Yp Topo-I inh | TcdB inh | MazEF act | FadD28 binding
Cc1ccsc1C(=O)NN=C1CCCCCC1 | 53* | -2 | -5 | -1 | 8 | -1
CCO[C@@H]1OC(C(=O)Nc2ccccc2)=C[C@H](c2cn(C(C)=O)c3ccccc23)[C@H]1CCCO | · | 0 | · | -6 | · | ·
CCC1(C)NC(C(=O)O)Cc2c1[nH]c1ccccc21 (stereo not given) | 60* | -1 | -2 | 1 | 3 | -2
O=C(C[C@H]1C=C[C@@H](NC(=O)c2ccccc2)[C@@H](CO)O1)NCCc1ccncc1 | · | -2 | · | -1 | · | ·
COCC(=O)N1C[C@H]2[C@@H](c3ccccc31)[C@H](CO)N2C(=O)Nc1ccccc1Cl | · | 1 | · | 0 | · | ·
O=C(NC1CCCC1)N1CCCCN2[C@H](CO)[C@H](c3ccc(/C=C/c4ccccc4)cc3)[C@@H]2C1 | · | -2 | · | · | · | ·
C[C@@H]1CN([C@H](C)CO)C(=O)c2cccc(NC(=O)Nc3ccccc3)c2O[C@@H]1CN(C)Cc1ccccc1 | · | 4 | · | -1 | · | ·
O=C(N[C@@H]1CC[C@H](CCNC(=O)C2CCC2)O[C@@H]1CO)c1ccccn1 | · | -4 | · | 0 | · | ·
Oc1ccc(-c2cn3ccccc3n2)cc1 | -5 | · | -15 | 41* | -2 | 1
CC(C)NC(=O)N(C)C[C@H]1Oc2cc(-c3cccnc3)ccc2S(=O)(=O)N([C@H](C)CO)C[C@H]1C | · | -3 | · | -1 | · | ·
CC(C)c1ccc(NC2CCCN(C(=O)CCN3CCOCC3)C2)cc1 (stereo not given) | 51* | 0 | -5 | -2 | 10 | -2
Cc1ccnc(SC2CC(=O)N(c3ccc(C(C)C)cc3)C2=O)n1 (stereo not given) | 51* | -4 | -8 | 1 | 7 | -2
COc1ccc(-c2ccc([C@H]3[C@H](CO)N4C(=O)CN(C(=O)NC(C)C)C[C@@H]34)cc2)cc1 | · | · | · | -7 | · | ·
O=C(C[C@@H]1CC[C@H]2[C@@H](COC[C@@H](O)CN2C(=O)c2ccccn2)O1)NC1CCC1 | · | -3 | · | 10* | · | ·
Cc1ccc(-c2nc3sc(C#N)c(N)n3c(=O)c2C#N)cc1 | 18 | -4 | 7 | 0 | 733* | -3
CCOC(=O)N1CCN(S(=O)(=O)c2ccc(C(=O)NNc3nc4ccc(Cl)cc4s3)cc2)CC1 | 4 | -1 | 26 | · | 5 | 12*
C[C@@H]1CCCCO[C@H](CN(C)C(=O)CCCN(C)C)[C@@H](C)CN([C@H](C)CO)C(=O)c2cc(NS(C)(=O)=O)ccc2O1 | · | -2 | · | 1 | · | ·
O=C(NN1C(=O)/C(=C/c2ccc(O)c(O)c2)SC1=S)c1ccccc1 | 18 | 6 | -18 | -11 | -79 | 43*
COc1cc(C2NC(=O)NC(C)=C2C(C)=O)ccc1O (stereo not given) | 13 | 0 | 1 | 0 | 83* | -4
Oc1ccc2ccccc2c1-c1sc(Nc2ccccc2)n[n+]1-c1ccc(F)cc1 | 1 | 0 | 99* | 2 | + | 1
CO[C@H]1CN(C)C(=O)c2ccc(NC(=O)CC(F)(F)F)cc2OC[C@H](C)N(C(C)=O)C[C@H]1C | · | · | · | -1 | · | ·
C#CCN1c2ccccc2Sc2cccnc21 | 20 | · | 10 | -1 | 71* | -2
CC(C)C(=O)c1cc2c(cc1NC(=O)c1cccs1)OCCO2 | 53* | -5 | -1 | · | -9 | 0
Cc1ccc(S(=O)c2ccc([N+](=O)[O-])c3nonc23)cc1 (stereo not given) | · | -4 | -17 | -1 | 375* | ?
O=C(c1cccc(F)c1)N1CC(=O)N2[C@H](CO)[C@H](c3ccc(-c4ccccc4F)cc3)[C@H]2C1 | · | · | · | 0 | · | ·
SMILES | VHR inh abs | BioA inh | Yp Topo-I inh | TcdB inh | MazEF act | FadD28 binding
Oc1ccc(N=Nc2c(O)ccc3ccccc23)cc1 | 1 | -2 | -1 | 1 | 6 | 1
C[C@H]1CN([C@@H](C)CO)S(=O)(=O)c2ccc(-c3ccccc3)cc2O[C@H]1CN(C)C(=O)C1CCCCC1 | · | 1 | · | 2 | · | ·
NC(=O)C1(N2CCCCC2)CCN(C(=O)c2ccccc2)CC1 | 25 | 0 | -1 | 1 | -2 | -2
NCCCCC(NC(=O)C1CCCN1C(=O)C1CSSCC(N)C(=O)NC(Cc2ccc(O)cc2)C(=O)NC(Cc2ccccc2)C(=O)NC(CCC(N)=O)C(=O)NC(CC(N)=O)C(=O)N1)C(=O)NCC(N)=O (stereo not given) | 4 | · | · | · | · | ·
CCOC(=O)C1=C(C)NC2=C(C(=O)C(C(=O)OCC)C(c3ccccc3OC)C2)C1c1ccccn1 (stereo not given) | 25 | 1 | 6 | · | 2 | -1
COc1ccc(-c2csc(/C(C#N)=C\c3ccc(O)c([N+](=O)[O-])c3)n2)cc1OC | 16 | 5 | -15 | 1 | -17 | 9.5*
Cc1ccc(S(=O)(=O)Cc2ccc(C(=O)N3CCc4ccccc4C3)o2)cc1 | 54* | 2 | 0 | 0 | -1 | -2
COc1ccccc1-c1ccc2c(c1)[C@H]1[C@H](CCN1S(=O)(=O)c1ccccc1F)[C@H](CO)N2 | · | 0 | · | 1 | · | ·
Cc1ccc(Nc2nc(=O)[nH]nc2C)cc1 | 24 | 0 | 7 | · | -5 | -2
O=C(CCn1cnc2ccccc21)N/N=C/c1ccc(O)cc1 | -1 | 2 | -5 | 14* | 1 | -2
C/C=C/c1ccc([C@@H]2[C@@H](CO)N(C(=O)C3CCC3)C23CN(S(=O)(=O)CC)C3)cc1 | · | · | · | -1 | · | ·
CCCc1cn(CC[C@H]2CC[C@@H](NC(=O)CCN3CCCCC3)[C@@H](CO)O2)nn1 | · | -1 | · | -2 | · | ·
O=C(NCCC1=CCCCC1)c1c(O)nc2ccccn2c1=O | 38 | 0 | 44 | 2 | 11 | -2
C[C@@H]1CN([C@H](C)CO)S(=O)(=O)c2ccc(C#CC3CCCCC3)cc2O[C@@H]1CN(C)C | · | 1 | · | -3 | · | ·
COc1ccc(CN2CCC(n3nccc3NC(=O)c3ccc4c(c3)OCO4)CC2)cc1C | 52* | -3 | 2 | 2 | -12 | -1
CS(=O)(=O)N(CC(=O)N1CCCC1)c1ccc(Cl)cc1 | -5 | -1 | -1 | 0 | -1 | -1
O=C(NCCSCc1ccc(Cl)cc1Cl)c1ccc(CN2CCOCC2)cc1 | 10 | 1 | 36 | 1 | 0 | 43*
COc1ccc(Cl)cc1C(=O)Nn1c(-c2cccs2)nc2ccccc2c1=O | 10 | · | 4 | 1 | 2 | 12*
COC(=O)c1[nH]c2c(c1C)C(=O)CC(c1cc(OC)c(OC)c(OC)c1)C2 (stereo not given) | 52* | 7 | 4 | 0 | 3 | 0
S=C(c1cn(Cc2ccccc2)c2ccccc12)N1CCOCC1 | -6 | · | 9 | 17* | 0 | -2
CN(/N=C/c1ccc(N(C)C)cc1)C1=NS(=O)(=O)c2ccccc21 | 2 | -2 | 4 | 3 | + | -2
CCCN1CCC2(CC1)NC(C(=O)O)Cc1c2[nH]c2ccccc12 (stereo not given) | -14 | 1 | 1 | · | 1 | -2
